Source: PubChem
TDP1 inh = qHTS Assay for Inhibitors of Tyrosyl-DNA Phosphodiesterase (TDP1); Tyrosyl-DNA phosphodiesterase 1 (Homo sapiens), Q9NUW8; recombinant TDP1, AlphaScreen DNA substrate cleavage; Potency, µM (top dose mostly 130 µM), without a hit: top-dose activity change, negative = inhibition, most hits filed as inhibitors; 350,000 tested, 0.28% active; AID 485290, 2010; note: % is set by controls: 0 for no effect and ±100 for the full control effect; nearly all actives have a fitted effect of over 40% in size
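Signal: AlphaScreen proximity between streptavidin donor and anti-FITC acceptor beads on intact substrate. Reaction: Tdp1 1 nM, substrate 15 nM final, 5 min RT after 15 min compound preincubation.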
ClpP mod = qHTS Assay for Activators of ClpP; purified B. subtilis ClpP, FRET peptide cleavage, 20 min; Potency, µM (highest dose often 57.5 µM), without a hit: at the highest dose activity change, negative = active; 340,000 tested, 1.9% active; AID 651965, 2013; active = well fitted falling curve with a large enough effect; inconclusive = small, poorly fitted or top-dose-only effect; inactive = no such curve, though single readings can be large or run the other way; note: the source files actives as falling curves though it sought activators and does not explain the sign; nearly all actives have a fitted effect of over 65% in size
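FRET quenching reversal measured ClpP activation: 10 microg/mL B. subtilis ClpP at pH 8 with the FRET-FV decapeptide, read at 430 nm after 320 nm excitation. The 20-min minus 0-min signal was scaled between DMSO/no-enzyme wells and ADEP (5.8 microM final).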
DT40 TDP1 CPT = qHTS for Inhibitors of human tyrosyl-DNA phosphodiesterase 1 (TDP1): qHTS in cells in presence of CPT | Potency, µM (top dose mostly 46.2 µM), without a hit: at the top dose activity change, negative = growth inhibition, most hits filed as inhibitors | chicken DT40 Tdp1-/-;hTDP1 cells + 20 nM CPT, ATP luminescence, 48 h | 420,000 tested, 12% active; note: % is set by controls: 0 for no effect and ±100 for the full control effect; nearly all actives have a fitted effect of over 55% in size
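Cell growth measured by CellTiter-Glo luminescence after a minimum 48 h, 37 C compound exposure with 20 nM CPT in Tdp1-knockout DT40 cells stably expressing hTDP1, seeded 400/well; qHTS titration format.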
DT40 TDP1 no CPT = qHTS for Inhibitors of human tyrosyl-DNA phosphodiesterase 1 (TDP1): qHTS in cells in absence of CPT. DT40 Tdp1-/- hTDP1 cells, no CPT, ATP luminescence, 48 h. Potency, µM (doses to about 46.2 µM), inactives show top-dose activity change, negative = growth inhibition, most hits filed as inhibitors. 420,000 tested, 15% active. AID 686978, 2013; note: % is set by controls: 0 for no effect and ±100 for the full control effect; nearly all actives have a fitted effect of over 55% in size
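DT40 Tdp1-/-;hTDP1 cells, no CPT (DMSO vehicle only), 400 cells/well; compounds pin-transferred; ≥48 hr, 37 °C; CellTiter-Glo 30 min RT dark, luminescence read.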
An asterisk follows results filed as active. Shown are actives, neighbours in structure and some others; about 17% of the full set was active somewhere. Unless noted, calls come from the whole dose curve; as a rule, active = well fitted curve in the direction sought with a large enough effect; inconclusive = small, poorly fitted or top-dose-only effect, or another doubt; inactive = no such curve, though single readings can be large; an effect the other way counts as inactive or inconclusive. Potency is the fitted concentration of half-maximal effect.

For Cc1cc(C)cc(N2C(=O)CC(Sc3nnnn3-c3ccccc3)C2=O)c1 (configuration not stated) the results were TDP1 inh 2%, ClpP mod -3%, DT40 TDP1 CPT 2.6µM* and DT40 TDP1 no CPT 5.2µM*.
`O=C(Nc1ccc2c(c1)CCC2)c1cccc(S(=O)(=O)N2CCN(c3ccccc3)CC2)c1` gave TDP1 inh -2%, ClpP mod -10%, DT40 TDP1 CPT -22% and DT40 TDP1 no CPT -20%.
`Nc1cc(=O)[nH]c(=S)[nH]1` gave ClpP mod 0%, DT40 TDP1 CPT 1% and DT40 TDP1 no CPT -14%.
Cc1c(Cl)cccc1NC(=O)CS(=O)(=O)c1ccccc1 was read as TDP1 inh 3%, DT40 TDP1 CPT 17% and DT40 TDP1 no CPT -10%.
Screening COc1cc(Cl)c(C)cc1NC(=O)c1ccccc1NC(=O)CN1CCN(c2ccccn2)CC1 returned ClpP mod inconclusive, DT40 TDP1 CPT 18µM* and DT40 TDP1 no CPT 26µM*.
Fc1cccc(NCCc2c[nH]c3ccccc23)n1 was read as ClpP mod -2%, DT40 TDP1 CPT -27% and DT40 TDP1 no CPT inconclusive.
`COc1cc(C(=O)OCC(=O)NCCC2=CCCCC2)ccc1OCC(C)C` gave ClpP mod -3%, DT40 TDP1 CPT inconclusive and DT40 TDP1 no CPT inconclusive.
COc1ccccc1N1CCN(C(c2cccs2)C(C)NC(=O)c2cccs2)CC1 (configuration not stated) was read as TDP1 inh 4%, ClpP mod 2%, DT40 TDP1 CPT 16µM* and DT40 TDP1 no CPT 12µM*.
For CCN(CC)CCNc1nc(-c2ccco2)c2c(c1C#N)CC(C)(C)OC2 the results were TDP1 inh 5%, ClpP mod inconclusive, DT40 TDP1 CPT 7% and DT40 TDP1 no CPT -5%.
Screening CCn1c(SCC(=O)Nc2cccc(C)c2)nc2nc3c(cc2c1=O)COC(C)(C)C3 returned TDP1 inh 8%, ClpP mod 1%, DT40 TDP1 CPT 26µM* and DT40 TDP1 no CPT 18µM*.
For Cc1cccc(NC(=O)/C=C/c2ccc(Cl)cc2)n1 the results were TDP1 inh 3%, ClpP mod 0%, DT40 TDP1 CPT inconclusive and DT40 TDP1 no CPT 18µM*.
O=C(Nc1ccc(Cc2ccncc2)cc1)c1ccc(S(=O)(=O)N2CCOCC2)cc1 was read as TDP1 inh 0%, ClpP mod -2%, DT40 TDP1 CPT inconclusive and DT40 TDP1 no CPT 18µM*.
Screening Cc1cccc(OCC(=O)N(Cc2ccco2)C2CCS(=O)(=O)C2)c1C (configuration not stated) returned ClpP mod 2%, DT40 TDP1 CPT -17% and DT40 TDP1 no CPT inconclusive.
`COCOCCn1cc(CN2CCS(=O)(=O)N(Cc3ccc(-c4ccc(C)cc4)cc3)C(C)C2=O)nn1` (configuration not stated) gave ClpP mod -1%, DT40 TDP1 CPT inconclusive and DT40 TDP1 no CPT 15µM*.
For O=C(CSc1nc2ccccc2c(=O)n1CCCN1CCOCC1)N1CCN(c2ccccc2)CC1 the results were TDP1 inh -2%, ClpP mod -2%, DT40 TDP1 CPT -10% and DT40 TDP1 no CPT inconclusive.
`COC(=O)c1cc(S(=O)(=O)NCCc2ccc(Cl)cc2)c[nH]1` gave ClpP mod -2%, DT40 TDP1 CPT 18µM* and DT40 TDP1 no CPT 12µM*.
`O=C(COc1ccccc1)NCCc1csc(-c2ccc(Cl)cc2)n1` gave TDP1 inh 3%, ClpP mod -4%, DT40 TDP1 CPT inconclusive and DT40 TDP1 no CPT inconclusive.
For CCc1ccccc1N(C)C(=O)c1nn(C)c2c1CSc1ccccc1-2 the results were TDP1 inh -3%, ClpP mod 0%, DT40 TDP1 CPT inconclusive and DT40 TDP1 no CPT 23µM*.
